# Assay results as given in PubChem BioAssay AID2313 (Broad Institute, 2010).
# Hit rate of the full screen: of about 22,000 compounds, about 460 (2.1%) were called active. Roughly 2% stayed inconclusive and do not appear here.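 The calls were made as follows: active = mean inhibition across valid replicates above about 65% (limit read from the data); inconclusive = mean under the limit, yet half or more replicates past it; inactive = the rest.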 For the sample, actives were picked, then their nearest neighbours and some compounds at random.
# Experiment: Shh-driven Gli reporter inhibition – luminescence, Shh-LIGHT2 cells, Gli-luciferase, primary screen (AID 2313);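 also: pathway switched on by Shh-conditioned medium diluted 1 in 25 in low serum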
# Settings: 30 h, stronger effect = higher value
row,Structure (SMILES),inhibition
1,C[C@H](CO)N1C[C@H](C)[C@H](CN(C)S(=O)(=O)c2cccs2)Oc2ccc(NC(=O)Nc3ccccc3)cc2C1=O,-3.56% (inactive)
2,COc1ccc(NC(=O)Nc2cccc3c2O[C@H](CN(C)C(=O)Nc2cccc4ccccc24)[C@H](C)CN([C@H](C)CO)C3=O)cc1,-19.9% (inactive)
3,Cc1ccc(S(=O)(=O)Nc2ccc3c(c2)C(=O)N([C@@H](C)CO)C[C@H](C)[C@@H](CN(C)CC2CC2)O3)cc1,11.4% (inactive)
4,C[C@@H]1CN([C@@H](C)CO)C(=O)Cc2cc(NC(=O)Nc3ccc4c(c3)OCO4)ccc2O[C@@H]1CN(C)S(=O)(=O)c1ccc(Cl)cc1,38.3% (inactive)
5,CCN(c1ccccc1)S(=O)(=O)c1ccc(C)cc1,-25.3% (inactive)
6,COc1ccc(S(=O)(=O)Nc2cccc3c2O[C@@H](CN(C)C(=O)Nc2ccccc2)[C@@H](C)CN([C@H](C)CO)C3=O)cc1,2.98% (inactive)
7,Cc1noc(C)c1NC(=O)Nc1cccc2c1O[C@@H](CN(C)C(=O)Nc1ccc(C(F)(F)F)cc1)[C@@H](C)CN([C@@H](C)CO)C2=O,1.09% (inactive)
8,CCCN(C)C[C@H]1OCCCC[C@@H](C)Oc2ccc(N(C)C)cc2C(=O)N([C@H](C)CO)C[C@@H]1C,-12.9% (inactive)
9,C=CC1(C)C=C2CCC3C(C)(C)C(O[C@@H]4O[C@@H](CO)[C@H](O)[C@H]4O)CCC3(C)C2CC1O[C@@H]1O[C@H](C)[C@@H](OC)[C@H](O)[C@H]1O (stereo not given in full),-27.2% (inactive)
10,C[C@@H]1CC[C@]2(C(=O)O)CC[C@]3(C)C(=CCC4[C@@]5(C)CC[C@H](O)[C@](C)(C(=O)O)C5CC[C@]43C)C2[C@]1(C)O (stereo not given in full),-18.2% (inactive)
11,COC(NC(=O)c1ccccc1)(C(F)(F)F)C(F)(F)F,-45.7% (inactive)
12,C/C=C(/C)C(=O)O[C@H]1CC(C)(C)C[C@H]2C3=CCC4[C@@]5(C)CC[C@H](O[C@@H]6O[C@H](C(=O)O)[C@@H](O[C@@H]7O[C@H](CO)[C@H](O)[C@H](O)[C@H]7O[C@@H]7O[C@H](CO)[C@@H](O)[C@H](O)[C@H]7O)[C@H](O)[C@H]6O[C@@H]6O[C@@H](C)[C@H](O)[C@@H](O)[C@H]6O)C(C)(C)C5CC[C@@]4(C)[C@]3(C)[C@@H](O)[C@@H](O)[C@@]12CO (stereo not given in full),99.7% (active)
13,C[C@H]1CN([C@@H](C)CO)C(=O)c2cccc(NS(=O)(=O)c3ccc(F)cc3)c2O[C@@H]1CN(C)CC1CC1,-16.6% (inactive)
14,C=C1C(=O)O[C@H]2C3=C(C)C[C@H](OC(C)=O)C[C@]3(C)CC[C@@H]12,-2.37% (inactive)
15,CC1(C)C2CC[C@]3(C)C(C(=O)C=C4[C@@H]5C[C@@](C)(C(=O)O)CC[C@]5(C)CC[C@]43C)[C@@]2(C)CC[C@@H]1O (stereo not given in full),66.5% (active)
16,CNC[C@@H]1Oc2c(NC(=O)Nc3ccc(F)cc3)cccc2C(=O)N([C@@H](C)CO)C[C@@H]1C,15.5% (inactive)
17,COc1ccc(S(=O)(=O)Nc2cccc3c2O[C@H](CN(C)C(=O)Nc2cccc4ccccc24)[C@H](C)CN([C@@H](C)CO)C3=O)cc1,46.2% (inactive)
18,Cc1noc(C)c1NC(=O)Nc1ccc2c(c1)C(=O)N([C@@H](C)CO)C[C@H](C)[C@H](CN(C)S(=O)(=O)c1ccc(Cl)cc1)O2,-26.2% (inactive)
19,CC1(C)CC[C@]2(C(=O)O)CC[C@]3(C)C(=CCC4[C@@]5(C)CC[C@H](OC6O[C@H](CO)[C@@H](O)[C@H](O[C@@H]7O[C@H](CO)[C@@H](O)[C@H](O)[C@H]7O)[C@H]6O)C(C)(C)C5CC[C@]43C)[C@@H]2C1 (stereo not given in full),107% (active)
20,COc1ccc(CN(C)C[C@H]2Oc3c(NC(=O)C4CC4)cccc3C(=O)N([C@@H](C)CO)C[C@H]2C)cc1,-3.41% (inactive)
21,COc1ccc(CNC(=O)c2c(C)oc3c2cc(OC(C)=O)c2ccccc23)cc1,-2.05% (inactive)
22,O=C(O)c1ccc(NS(=O)(=O)c2ccc3c4c(cccc24)C(=O)N3)cc1,-9.19% (inactive)
23,CC1OC(OC2C(OC3C(O[C@H]4CC[C@@]5(C)C(CC[C@]6(C)C5CC=C5[C@@H]7CC(C)(C)C[C@@H](O)[C@]7(C)CC[C@]56C)C4(C)C)OC(C(=O)O)C(O)C3O)OC(CO)C(O)C2O)C(O)C(O)C1O (stereo not given in full),7.2% (inactive)
24,O=C(O)CCC(=O)N(Cc1ccccc1)Cc1cn(-c2ccccc2)nc1-c1cccnc1,-8.01% (inactive)
25,CC(C)(O)C1=CCC23COC(C2)C(O)(C(=O)O)CCC13 (stereo not given),12.8% (inactive)
26,Cc1ccc(S(=O)(=O)N(C)C[C@@H]2Oc3c(NC(=O)C4CC4)cccc3C(=O)N([C@H](C)CO)C[C@@H]2C)cc1,115% (active)
27,CCC/C=C/C(=O)OC1C(O)C23C(O)OC4(CCC5C6(C)CCC(OC7OC(C(=O)O)C(O)C(OC8OC(CO)C(O)C(O)C8OC8OC(C)C(O)C(O)C8OC8OCC(O)C(O)C8O)C7OC7OC(CO)C(O)C(O)C7O)C(C)(C)C6CCC5(C)C4(C)CC2OC(C)=O)C3CC1(C)C (stereo not given),104% (active)
28,C1=C(c2cccs2)CC(c2cccs2)=NN=C1c1cccs1,-1.01% (inactive)
29,CCOc1cc(/C=C2\SCOC2=O)ccc1O,-11.1% (inactive)
30,C/C=C(/C)C(=O)O[C@H]1CC(C)(C)C[C@H]2C3=CCC4[C@@]5(C)CC[C@H](O[C@@H]6O[C@H](C(=O)O)[C@@H](O[C@@H]7O[C@H](CO)[C@H](O)[C@H](O)[C@H]7O[C@@H]7O[C@H](CO)[C@@H](O)[C@H](O)[C@H]7O)[C@H](O)[C@H]6O[C@@H]6O[C@@H](C)[C@H](O)[C@@H](O)[C@H]6O)C(C)(C)C5CC[C@@]4(C)[C@]3(C)[C@@H](OC(C)=O)[C@@H](O)[C@@]12COC(C)=O (stereo not given in full),97.7% (active)
